Laboratory results as given in publication PMC9911399, “Two distinct binding modes provide the RNA-binding protein RbFox with extraordinary sequence specificity”.
Substitutions are numbered along the chain they refer to; changes in the protein carry UniProt numbers. The full ranking holds about 16,000 sequences; the median of “ka relative to ugcaugu” is about 0.0091, and the highest 2% start at about 0.032. The list comes from a sample in which the highest values are over-represented; it also holds similar and randomly drawn sequences.

T1: RBFOX1 RRM (Homo sapiens, UniProt Q9NWB1 109-208)
T1 sequence: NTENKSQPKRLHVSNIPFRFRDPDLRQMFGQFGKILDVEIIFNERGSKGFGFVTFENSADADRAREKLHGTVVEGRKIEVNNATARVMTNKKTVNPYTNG

B1: UGCGAUA (DNA:RNA)
RNA: GGGAGACCGGAAUUCAGAUUGUCCUGCGAUAUUAAAUCCCGUCGUAGCCACCA
DNA 1: CAATCTGAATTCCGGTCTCCC
DNA 2: TGGTGGCTACGACGGGATT
B2: UUGAGCA (DNA:RNA)
RNA: B1 RNA with G26U, C27G, G28A, A29G, U30C
DNA 1: CAATCTGAATTCCGGTCTCCC
DNA 2: TGGTGGCTACGACGGGATT
B3: CUUUUUG (DNA:RNA)
RNA: B1 RNA with U25C, G26U, C27U, G28U, A29U, A31G
DNA 1: CAATCTGAATTCCGGTCTCCC
DNA 2: TGGTGGCTACGACGGGATT
B4: UCAACCU (DNA:RNA)
RNA: B1 RNA with G26C, C27A, G28A, A29C, U30C, A31U
DNA 1: CAATCTGAATTCCGGTCTCCC
DNA 2: TGGTGGCTACGACGGGATT
B5: UACCUGU (DNA:RNA)
RNA: B1 RNA with G26A, G28C, A29U, U30G, A31U
DNA 1: CAATCTGAATTCCGGTCTCCC
DNA 2: TGGTGGCTACGACGGGATT
B6: AGGGCGU (DNA:RNA)
RNA: B1 RNA with U25A, C27G, A29C, U30G, A31U
DNA 1: CAATCTGAATTCCGGTCTCCC
DNA 2: TGGTGGCTACGACGGGATT
B7: GUUUUGU (DNA:RNA)
RNA: GGGAGACCGGAAUUCAGAUUGUCCGUUUUGUUUAAAUCCCGUCGUAGCCACCA
DNA 1: CAATCTGAATTCCGGTCTCCC
DNA 2: TGGTGGCTACGACGGGATT
B8: AAUCCAC (DNA:RNA)
RNA: B7 RNA with G25A, U26A, U28C, U29C, G30A, U31C
DNA 1: CAATCTGAATTCCGGTCTCCC
DNA 2: TGGTGGCTACGACGGGATT
B9: UGCAUUG (DNA:RNA)
RNA: B1 RNA with G28A, A29U, A31G
DNA 1: CAATCTGAATTCCGGTCTCCC
DNA 2: TGGTGGCTACGACGGGATT
B10: UGCAGCA (DNA:RNA)
RNA: B1 RNA with G28A, A29G, U30C
DNA 1: CAATCTGAATTCCGGTCTCCC
DNA 2: TGGTGGCTACGACGGGATT
B11: UCCUGCA (DNA:RNA)
RNA: B1 RNA with G26C, G28U, A29G, U30C
DNA 1: CAATCTGAATTCCGGTCTCCC
DNA 2: TGGTGGCTACGACGGGATT
B12: CUGUGCA (DNA:RNA)
RNA: B7 RNA with G25C, U27G, U29G, G30C, U31A
DNA 1: CAATCTGAATTCCGGTCTCCC
DNA 2: TGGTGGCTACGACGGGATT
B13: GGUGCAU (DNA:RNA)
RNA: B7 RNA with U26G, U28G, U29C, G30A
DNA 1: CAATCTGAATTCCGGTCTCCC
DNA 2: TGGTGGCTACGACGGGATT
B14: CCGUGCA (DNA:RNA)
RNA: B7 RNA with G25C, U26C, U27G, U29G, G30C, U31A
DNA 1: CAATCTGAATTCCGGTCTCCC
DNA 2: TGGTGGCTACGACGGGATT
B15: UGCAUUA (DNA:RNA)
RNA: B1 RNA with G28A, A29U
DNA 1: CAATCTGAATTCCGGTCTCCC
DNA 2: TGGTGGCTACGACGGGATT
B16: UGGUGCA (DNA:RNA)
RNA: B1 RNA with C27G, G28U, A29G, U30C
DNA 1: CAATCTGAATTCCGGTCTCCC
DNA 2: TGGTGGCTACGACGGGATT
B17: CGGUGCA (DNA:RNA)
RNA: B1 RNA with U25C, C27G, G28U, A29G, U30C
DNA 1: CAATCTGAATTCCGGTCTCCC
DNA 2: TGGTGGCTACGACGGGATT
B18: UGCUGCA (DNA:RNA)
RNA: B1 RNA with G28U, A29G, U30C
DNA 1: CAATCTGAATTCCGGTCTCCC
DNA 2: TGGTGGCTACGACGGGATT
B19: GGGUGCA (DNA:RNA)
RNA: B7 RNA with U26G, U27G, U29G, G30C, U31A
DNA 1: CAATCTGAATTCCGGTCTCCC
DNA 2: TGGTGGCTACGACGGGATT
B20: UGCAUUC (DNA:RNA)
RNA: B1 RNA with G28A, A29U, A31C
DNA 1: CAATCTGAATTCCGGTCTCCC
DNA 2: TGGTGGCTACGACGGGATT

What follows are binders tested against T1, RBFOX1 RRM (assay: EMSA; HiTS-Eq, 1 nM pool, 10 min; buffer printed only for the single-RNA assays: 10 mM Tris pH 7.5, 150 mM NaCl, 3.4 mM EDTA, 0.001% NP-40, 30 C). Conditions: tags: His6 N-terminal (pET28a); label: 5' 32P.
Procedure, shortened: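 Purified RbFox RRM, wild type or mutant, was incubated for 10 min in 50 µL with 1 nM of a 5′-radiolabelled RNA pool carrying 7 randomized nucleotides, whose flanks were annealed to DNA oligonucleotides, over a series of increasing protein concentrations. Unbound RNA was resolved on 8% native PAGE, cut out, reverse-transcribed, barcoded by PCR and sequenced on an Illumina HiSeq 2500. Relative association constants were derived from changes in read counts for each RNA species versus the control reaction and normalised to the cognate motif.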
For B1, the binding signal was 0.017 KA relative to UGCAUGU. B2 was tested, and the binding signal was 0.0174 KA relative to UGCAUGU. For B3, the binding signal was 0.0263 KA relative to UGCAUGU. B4 was tested, and the binding signal was 0.00233 KA relative to UGCAUGU. B5 was tested, and the binding signal was 0.0129 KA relative to UGCAUGU. For B6, the binding signal was 0.0222 KA relative to UGCAUGU. In the case of B7, the binding signal is reported as 0.0195 KA relative to UGCAUGU. B8 was tested, and the binding signal was 0.000933 KA relative to UGCAUGU. With B9 the binding signal was 0.0355 KA relative to UGCAUGU. B10 was tested, and the binding signal was 0.0136 KA relative to UGCAUGU. B11 was tested, and the binding signal was 0.0135 KA relative to UGCAUGU. With B12 the binding signal was 0.0239 KA relative to UGCAUGU. For B13, the binding signal was 0.0241 KA relative to UGCAUGU. B14 was tested, and the binding signal was 0.017 KA relative to UGCAUGU. In the case of B15, the binding signal is reported as 0.0146 KA relative to UGCAUGU. B16 was tested, and the binding signal was 0.0327 KA relative to UGCAUGU. For B17, the binding signal was 0.0194 KA relative to UGCAUGU. For B18, the binding signal was 0.0343 KA relative to UGCAUGU. With B19 the binding signal was 0.0415 KA relative to UGCAUGU. With B20 the binding signal was 0.0105 KA relative to UGCAUGU.
